According to publication PMC11062922 (Nature Chemical Biology, 2023):
Read-outs that look alike come from different tables or passages of the source.

Legend:
Set-up in all cases: species or system human, MV4-11 + K-562 + COLO205 + SK-N-BE2 + OVCAR-8
[1] = system: ACVR1; conditions: read-out: apparent Kd; compound concentrations:100 nM and 1000 nM (sheet 'Samples'); n = 1
[2] = system: ACVR2B; conditions: read-out: apparent Kd, n = 1
[3] = system: BMPR1A; conditions: read-out: apparent Kd; compound concentrations:100 nM and 1000 nM (sheet 'Samples'); n = 1
[4] = system: CDK6; conditions: read-out: apparent Kd; compound concentrations:100 nM and 1000 nM (sheet 'Samples'); n = 1
[5] = system: MAP2K2; conditions: read-out: apparent Kd; compound concentrations:100 nM and 1000 nM (sheet 'Samples'); n = 1
[6] = system: MAP2K5; conditions: read-out: apparent Kd; compound concentrations:100 nM and 1000 nM (sheet 'Samples'); n = 1
[7] = system: NNT; conditions: read-out: apparent Kd; compound concentrations:100 nM and 1000 nM (sheet 'Samples'); n = 1
[8] = system: NQO1; conditions: read-out: apparent Kd; compound concentrations:100 nM and 1000 nM (sheet 'Samples'); n = 1
[9] = system: PDGFRB; conditions: read-out: apparent Kd; compound concentrations:100 nM and 1000 nM (sheet 'Samples'); n = 1
[10] = system: PRKCI; conditions: read-out: apparent Kd; compound concentrations:100 nM and 1000 nM (sheet 'Samples'); n = 1
[11] = system: PRKCZ; conditions: read-out: apparent Kd; compound concentrations:100 nM and 1000 nM (sheet 'Samples'); n = 1
[12] = system: PTK6; conditions: read-out: apparent Kd; compound concentrations:100 nM and 1000 nM (sheet 'Samples'); n = 1
[13] = system: RIOK2; conditions: read-out: apparent Kd; compound concentrations:100 nM and 1000 nM (sheet 'Samples'); n = 1
[14] = system: RIPK2; conditions: read-out: apparent Kd; compound concentrations:100 nM and 1000 nM (sheet 'Samples'); n = 1
[15] = system: TESK2; conditions: read-out: apparent Kd; compound concentrations:100 nM and 1000 nM (sheet 'Samples'); n = 1
[16] = system: TNIK; conditions: read-out: apparent Kd; compound concentrations:100 nM and 1000 nM (sheet 'Samples'); n = 1
[17] = system: TP53RK; conditions: read-out: apparent Kd; compound concentrations:100 nM and 1000 nM (sheet 'Samples'); n = 1
[18] = system: ADCK3; conditions: read-out: apparent Kd; compound concentrations: 100 nM and 1000 nM (sheet 'Samples'), CATDS: 4.2636301284937402E-2; n = 1
[19] = system: AKT2; conditions: read-out: apparent Kd; compound concentrations: 100 nM and 1000 nM (sheet 'Samples'), CATDS: 3.8315298656597697E-2; n = 1
[20] = system: CDC42BPB; conditions: read-out: apparent Kd; compound concentrations: 100 nM and 1000 nM (sheet 'Samples'), CATDS: 4.17361912468606E-2; n = 1
[21] = system: CDC42BPG; conditions: read-out: apparent Kd; compound concentrations: 100 nM and 1000 nM (sheet 'Samples'), CATDS: 4.6703461081502903E-2; n = 1
[22] = system: CDK13; conditions: read-out: apparent Kd; compound concentrations: 100 nM and 1000 nM (sheet 'Samples'), CATDS: 3.8824736575062302E-2; n = 1
[23] = system: CDKL5; conditions: read-out: apparent Kd; compound concentrations: 100 nM and 1000 nM (sheet 'Samples'), CATDS: 4.2225060915193902E-2; n = 1
[24] = system: CIT; conditions: read-out: apparent Kd; compound concentrations: 100 nM and 1000 nM (sheet 'Samples'), CATDS: 9.7052908053400402E-2; n = 1
[25] = system: CSNK1A1; conditions: read-out: apparent Kd; compound concentrations: 100 nM and 1000 nM (sheet 'Samples'), CATDS: 4.3314802328408702E-2; n = 1
[26] = system: CSNK1D; conditions: read-out: apparent Kd; compound concentrations: 100 nM and 1000 nM (sheet 'Samples'), CATDS: 5.2512295854069302E-2; n = 1
[27] = system: CSNK1E; conditions: read-out: apparent Kd; compound concentrations: 100 nM and 1000 nM (sheet 'Samples'), CATDS: 4.5718432207302401E-2; n = 1
[28] = system: GAK; conditions: read-out: apparent Kd; compound concentrations: 100 nM and 1000 nM (sheet 'Samples'), CATDS: 5.0119839441511702E-2; n = 1
[29] = system: MAP3K12; conditions: read-out: apparent Kd; compound concentrations: 100 nM and 1000 nM (sheet 'Samples'), CATDS: 4.3727049359112501E-2; n = 1
[30] = system: MAP3K4; conditions: read-out: apparent Kd; compound concentrations: 100 nM and 1000 nM (sheet 'Samples'), CATDS: 4.0498159279946502E-2; n = 1
[31] = system: MTOR; conditions: read-out: apparent Kd; compound concentrations: 100 nM and 1000 nM (sheet 'Samples'), CATDS: 6.6094429766625107E-2; n = 1
[32] = system: PIK3CA; conditions: read-out: apparent Kd; compound concentrations: 100 nM and 1000 nM (sheet 'Samples'), CATDS: 0.16597567422928799; n = 1
[33] = system: PRKCD; conditions: read-out: apparent Kd; compound concentrations: 100 nM and 1000 nM (sheet 'Samples'), CATDS: 3.8004287822733102E-2; n = 1
[34] = system: ROCK1; conditions: read-out: apparent Kd; compound concentrations: 100 nM and 1000 nM (sheet 'Samples'), CATDS: 9.5371648246972293E-2; n = 1
[35] = system: ROCK2; conditions: read-out: apparent Kd; compound concentrations: 100 nM and 1000 nM (sheet 'Samples'), CATDS: 9.3527332019104195E-2; n = 1
[36] = system: TESK1; conditions: read-out: apparent Kd; compound concentrations: 100 nM and 1000 nM (sheet 'Samples'), CATDS: 4.6585684962704203E-2; n = 1

Cc1cc(O)cc(C)c1/C=C/c1cncc(C(N)=O)c1 [GW435821X_KCGS]
potency estimated from few doses [1]: 107 nM | potency estimated from few doses ([2]; compound concentrations:100 nM and 1000 nM (sheet 'Samples')): 26.5 nM | potency estimated from few doses [3]: 1200 nM | potency estimated from few doses [4]: 120 nM | potency estimated from few doses [5]: 179 nM | potency estimated from few doses [6]: 2600 nM | potency estimated from few doses [7]: 2010 nM | potency estimated from few doses [8]: 1150 nM | potency estimated from few doses [9]: 1570 nM | potency estimated from few doses [10]: 2300 nM | potency estimated from few doses [11]: 1470 nM | potency estimated from few doses [12]: 1460 nM | potency estimated from few doses [13]: 2280 nM | potency estimated from few doses [14]: 96.7 nM | potency estimated from few doses [15]: 1250 nM | potency estimated from few doses [16]: 2400 nM | potency estimated from few doses [17]: 1440 nM

Cl.Cl.NCC(NC(=O)c1cc(-c2cccnc2)c(-c2ccnc3[nH]ccc23)s1)c1ccccc1.NCC(NC(=O)c1cc(-c2cccnc2)c(-c2ccnc3[nH]ccc23)s1)c1ccccc1 (stereo not shown) [GSK1323434A]
potency estimated from few doses ([2]; compound concentrations: 100 nM and 1000 nM (sheet 'Samples'), CATDS: 4.2186627256430298E-2): 1740 nM | potency estimated from few doses [18]: 1690 nM | potency estimated from few doses [19]: 2290 nM | potency estimated from few doses [20]: 1790 nM | potency estimated from few doses [21]: 1340 nM | potency estimated from few doses [22]: 2200 nM | potency estimated from few doses [23]: 1730 nM | potency estimated from few doses [24]: 344 nM | potency estimated from few doses [25]: 1620 nM | potency estimated from few doses [26]: 1030 nM | potency estimated from few doses [27]: 1410 nM | potency estimated from few doses [28]: 1140 nM | potency estimated from few doses [29]: 1580 nM | potency estimated from few doses [30]: 1940 nM | potency estimated from few doses [31]: 653 nM | potency estimated from few doses [32]: 161 nM | potency estimated from few doses [33]: 2350 nM | potency estimated from few doses [34]: 354 nM | potency estimated from few doses [35]: 364 nM | potency estimated from few doses [36]: 1350 nM
